This is part of a sample that, as a whole, favours compounds with a hit. Of some 79,000 tested, about 15% had one in any assay. Values without a mark were called inactive. Calls of active or inactive are those of the source. Cut-off read from the data, not from the text of the source: active = growth inhibition above about 70%; inactive = the rest.

A short description of the first test: NCI Yeast Anticancer Drug Screen. Data for the bub3 strain (AID 167). To be noted: S. cerevisiae bub3 mutant strain, at 50.0 µM, active compounds read high. In outline: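 Whole-cell yeast assay. The mutant strain was incubated with compounds, and growth inhibition was determined by comparison with vehicle-treated cells.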
On to `CNS(=O)(=O)c1ccccc1C=C(c1ccccc1)c1ccccc1`, for which the growth inhibition was 81.8% (active).

With `CC(C)c1cc(C(C)C)c(Cl)c(Cl)c1O` (tested in a mixture with another compound), the growth inhibition was 87.5% (active).

With `Nc1cccc2cccnc12`, the growth inhibition is 12.6%.

For the compound `C[n+]1c(/C=C/c2ccc(N3CCCC3)cc2)sc2ccccc21`, the growth inhibition is 98.2% (active).

For the compound `Nc1cn(C2OC(CC(c3ccccc3)(c3ccccc3)c3ccccc3)C(O)C2O)c(=O)[nH]c1=O` (stereo not drawn), the growth inhibition was 46.5%.

For the compound `c1ccc(Cn2nnc(-c3ccccc3)c2-c2ccccc2)cc1`, the growth inhibition is 94% (active).

As for `CCCCCC(CCCCC)OC(=O)CCN(CCCCC)CCCCC`, the growth inhibition is 51.9%.

As to `C=CCC1(OC(C)=O)CC2C(=O)C(=O)C(C1)N2OC(=O)c1ccccc1` (stereo not drawn), the growth inhibition was 98% (active).

Turning to `C=CS(=O)(=O)c1ccc([N+](=O)[O-])cc1`, the growth inhibition is 99.3% (active).

Take `Cc1ccc(S(=O)(=O)Oc2ccc(C(C)(C)C)cc2Cl)cc1`: the growth inhibition was 11.4%.

In the case of `O=C(CCl)N1CCN(C(c2ccccc2)c2ccccc2)CC1`, the growth inhibition is 95.5% (active).

Regarding `Oc1ccc2ccccc2c1.[Cu+2]`, the growth inhibition is 94% (active).

Turning to `NS(=O)(=O)c1ccc(NC(=O)Cc2nc3ccccc3s2)cc1`, the growth inhibition was 92% (active).

Take `O=C(COc1ccc(Cl)cc1)OCCO`: the growth inhibition was -5.6%.

Take `NC(=Nc1ccccc1)SCc1ccc([N+](=O)[O-])cc1`: the growth inhibition was 70.5% (active).

In the case of `N[C@@H]1CCCC[C@@H]1N.O=C([O-])CN(CP(=O)([O-])[O-])CP(=O)([O-])[O-].[Pt+2]`, the growth inhibition is 99.3% (active).

Take `C/C=C(\C)CC/C=C/CO[Si](C)(C)C(C)(C)C`: the growth inhibition is 2.8%.

Turning to `CCOC(=O)c1cnc2cc3cccccc3n2c1=O`, the growth inhibition is 31.6%.

As to `C(=N\NC1=NCCN1)/c1ccc(-c2cn3cc(/C=N/NC4=NCCN4)ccc3n2)cc1`, the growth inhibition is 99.3% (active).

Turning to `CC(CN(C)C)C(/C=C/c1ccc(F)cc1)=N\Nc1ccccc1` (stereo not drawn), the growth inhibition is 15.9%.

`O=C1C(Sc2ccc3ccccc3c2)=C(Sc2ccc3ccccc3c2)C(=O)c2ccccc21`: the growth inhibition is 98.9% (active).

Consider `CC(O)c1cccnc1` (stereo not drawn), for which the growth inhibition was 28.6%.

Regarding `Cc1cccc2nc3nc(Cl)c(Cl)nc3n12`, the growth inhibition is 51.4%.

`CSc1cc2c(cc1N)Cc1cc(F)ccc1-2`: the growth inhibition is 98% (active).

As for `CC(C)C1=CC23CCC4C(C)(C(=O)O)CCCC4(C)C2CC1c1c(O)ccc(O)c13` (stereo not drawn), the growth inhibition was 99.2% (active).

For `C=CCNC(=S)N/N=C(\CCC)c1ccccn1`, the growth inhibition was 99.5% (active).

Take `C#CC(C)(C)OC(C)=O`: the growth inhibition is 35.6%.

Regarding `Cc1cc(N2C(=O)CSC2=S)c([N+](=O)[O-])cc1C`, the growth inhibition is 99.5% (active).

For the compound `Cc1[nH]c(=O)[nH]c(=O)c1CN(C)Cc1cc(Cl)cc(Cl)c1O`, the growth inhibition was 30.1%.

As to `CCCCC(CC)C(O)C(=O)O` (stereo not drawn), the growth inhibition is 33.9%.

For the compound `CCOCCOc1ccc(OCCOCC)cc1`, the growth inhibition was -2.95%.

For `O=C(O)c1ccc(C(=O)c2ccccc2C(=O)O)cc1`, the growth inhibition was 99.7% (active).

Consider `CCCCCCCCCCCCCCNC(=O)CCC(NC(=O)c1ccc(N(C)Cc2cnc3nc(N)nc(N)c3n2)cc1)C(=O)NCCCCCCCCCCCCCC` (stereo not drawn), for which the growth inhibition was 68.7%.

Regarding `C=C1C(=O)C23OC2C1CCC(=O)C1(C)CC[C@H](OC(C)=O)C(C)(C)[C@H]1CC3O` (stereo partly drawn), the growth inhibition was 99.2% (active).

Consider `CCCCCCCCCCC(NC(C)=O)(C(=O)OCC)C(=O)OCC`, for which the growth inhibition was 94.5% (active).

As to `ClC(Cl)(Cl)/C=C/c1cnc2ccccc2n1`, the growth inhibition was 85.7% (active).

Turning to `CCc1nc(N)nc(N)c1-c1ccc(N(C)Cc2ccccc2)c([N+](=O)[O-])c1`, the growth inhibition was 10.1%.

As for `O=C(COC(=O)C(c1ccccc1)c1ccccc1)c1ccc(Br)cc1`, the growth inhibition is 88% (active).

As for `OCCN1COc2cc3c(cc2C1)OCN(CCO)C3`, the growth inhibition is -6.35%.

A further test can be described thus: NCI Yeast Anticancer Drug Screen. Data for the mlh1 rad18 strain (AID 175). To be noted: S. cerevisiae mlh1 rad18 strain growth inhibition; at 5.0 µM (retest, dose inferred, filed as 0.5); active compounds read high. In outline:
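Compound-treated yeast growth, normalised to vehicle controls. Strain bears defined DNA repair mutations.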
For `CNS(=O)(=O)c1ccccc1C=C(c1ccccc1)c1ccccc1`, the growth inhibition was -2%.

Turning to `CC(C)c1cc(C(C)C)c(Cl)c(Cl)c1O` (tested in a mixture with another compound), the growth inhibition was -1%.

For `Nc1cccc2cccnc12`, the growth inhibition was 29%.

With `C[n+]1c(/C=C/c2ccc(N3CCCC3)cc2)sc2ccccc21`, the growth inhibition is 85% (active).

`Nc1cn(C2OC(CC(c3ccccc3)(c3ccccc3)c3ccccc3)C(O)C2O)c(=O)[nH]c1=O` (stereo not drawn): the growth inhibition is 97% (active).

Turning to `c1ccc(Cn2nnc(-c3ccccc3)c2-c2ccccc2)cc1`, the growth inhibition is 14%.

Regarding `CCCCCC(CCCCC)OC(=O)CCN(CCCCC)CCCCC`, the growth inhibition was 3%.

`C=CCC1(OC(C)=O)CC2C(=O)C(=O)C(C1)N2OC(=O)c1ccccc1` (stereo not drawn): the growth inhibition was 10%.

Take `C=CS(=O)(=O)c1ccc([N+](=O)[O-])cc1`: the growth inhibition was 16%.

With `Cc1ccc(S(=O)(=O)Oc2ccc(C(C)(C)C)cc2Cl)cc1`, the growth inhibition was 20%.

With `O=C(CCl)N1CCN(C(c2ccccc2)c2ccccc2)CC1`, the growth inhibition was 15%.

Regarding `Oc1ccc2ccccc2c1.[Cu+2]`, the growth inhibition is 0%.

Regarding `NS(=O)(=O)c1ccc(NC(=O)Cc2nc3ccccc3s2)cc1`, the growth inhibition is 65%.

Take `O=C(COc1ccc(Cl)cc1)OCCO`: the growth inhibition was 3%.

Consider `NC(=Nc1ccccc1)SCc1ccc([N+](=O)[O-])cc1`, for which the growth inhibition was 43%.

Take `N[C@@H]1CCCC[C@@H]1N.O=C([O-])CN(CP(=O)([O-])[O-])CP(=O)([O-])[O-].[Pt+2]`: the growth inhibition is -1%.

On to `C/C=C(\C)CC/C=C/CO[Si](C)(C)C(C)(C)C`, for which the growth inhibition was -16%.

Regarding `CCOC(=O)c1cnc2cc3cccccc3n2c1=O`, the growth inhibition was -1%.

Consider `C(=N\NC1=NCCN1)/c1ccc(-c2cn3cc(/C=N/NC4=NCCN4)ccc3n2)cc1`, for which the growth inhibition was 99% (active).

Consider `CC(CN(C)C)C(/C=C/c1ccc(F)cc1)=N\Nc1ccccc1` (stereo not drawn), for which the growth inhibition is 0%.

As for `O=C1C(Sc2ccc3ccccc3c2)=C(Sc2ccc3ccccc3c2)C(=O)c2ccccc21`, the growth inhibition is 16%.

For the compound `CC(O)c1cccnc1` (stereo not drawn), the growth inhibition was -9%.

On to `Cc1cccc2nc3nc(Cl)c(Cl)nc3n12`, for which the growth inhibition is 26%.

With `CSc1cc2c(cc1N)Cc1cc(F)ccc1-2`, the growth inhibition is -2%.

Consider `CC(C)C1=CC23CCC4C(C)(C(=O)O)CCCC4(C)C2CC1c1c(O)ccc(O)c13` (stereo not drawn), for which the growth inhibition is 81% (active).

With `C=CCNC(=S)N/N=C(\CCC)c1ccccn1`, the growth inhibition is 99% (active).

Take `C#CC(C)(C)OC(C)=O`: the growth inhibition is -1%.

Consider `Cc1cc(N2C(=O)CSC2=S)c([N+](=O)[O-])cc1C`, for which the growth inhibition is 84% (active).

Turning to `Cc1[nH]c(=O)[nH]c(=O)c1CN(C)Cc1cc(Cl)cc(Cl)c1O`, the growth inhibition is -3%.

In the case of `CCCCC(CC)C(O)C(=O)O` (stereo not drawn), the growth inhibition is -2%.

With `CCOCCOc1ccc(OCCOCC)cc1`, the growth inhibition was 13%.

Take `O=C(O)c1ccc(C(=O)c2ccccc2C(=O)O)cc1`: the growth inhibition was 1%.

Regarding `CCCCCCCCCCCCCCNC(=O)CCC(NC(=O)c1ccc(N(C)Cc2cnc3nc(N)nc(N)c3n2)cc1)C(=O)NCCCCCCCCCCCCCC` (stereo not drawn), the growth inhibition was 24%.

In the case of `C=C1C(=O)C23OC2C1CCC(=O)C1(C)CC[C@H](OC(C)=O)C(C)(C)[C@H]1CC3O` (stereo partly drawn), the growth inhibition was 92% (active).

For `CCCCCCCCCCC(NC(C)=O)(C(=O)OCC)C(=O)OCC`, the growth inhibition was 11%.

As for `ClC(Cl)(Cl)/C=C/c1cnc2ccccc2n1`, the growth inhibition was 3%.

Turning to `CCc1nc(N)nc(N)c1-c1ccc(N(C)Cc2ccccc2)c([N+](=O)[O-])c1`, the growth inhibition is 8%.

With `O=C(COC(=O)C(c1ccccc1)c1ccccc1)c1ccc(Br)cc1`, the growth inhibition was -1%.

Consider `OCCN1COc2cc3c(cc2C1)OCN(CCO)C3`, for which the growth inhibition was -5%.

The record behind these values is PubChem BioAssay (NCI).
